Several values for one entry are separate records, joined by “and”; a condition that tells them apart may be missing. Equal values may be shown once. Results filed as inconclusive are left out. Unmarked numbers belong to inactive results. Activity calls are given as the source filed them. Calls follow the shape of the full dose curve.
Test: qHTS assay to identify small molecule agonists of the endoplasmic reticulum stress response signaling pathway - cell viability counter screen (AID 1159517); also: nearly all actives have a fitted effect of over 50% in size
Details: ESRE-bla HeLa viability, CellTiter-Glo luminescence, 5 h; series mostly up to 61 µM; activity change, negative = cytotoxicity: at the top concentration
Excerpt: U.S. Tox21 Program National Center for Advancing Translational Sciences [NCATS] NIH Chemical Genomics Center [NCGC] U.S. Environmental Protection Agency [EPA] National Institutes of Environmental Health Sciences [NIEHS] National Toxicology Program [NTP] U.S. Food and Drug Administration [FDA] Tox21 Assay Overview: Endoplasmic Reticulum (ER) plays an important role in cellular signaling, protein folding/maturation, stress response, lipid biosynthesis, calcium storage and release etc. Under stress conditions, proteins in ER misfold or unfold, and leading to the expression of ER stress responsive genes. ER stress has been associated with a variety of pathophysiological conditions such as cancer, inflammation, neurodegenerative diseases, diabetes, ischemic heart disease etc. To identify the compounds that induce ER stress response, an ER stress reporter cell line, CellSensor ESRE-bla HeLa (Life Technologies, Carlsbad, CA) containing a beta-lactamase reporter gene under control of the Endoplasmic reticulum Stress Response Element (ESRE) was used to screen Tox21 10K compound library. The cytotoxicity of the Tox21 compound library against the ESRE-bla HeLa cell line was tested in parallel by measuring cell viability using the CellTiter-Glo assay in the same wells.
Tox21 Assay Protocol Summary: ESRE-bla HeLa cells were dispensed at 1,500 cells/6 uL of assay medium per well into black wall/clear-bottom 1536-well plates using a Multidrop Combi (ThermoFisher Scientific, Waltham, MA) dispenser. After the assay plates were incubated at 37 C and 5% CO2 for an overnight, 23 nL of compounds dissolved in DMSO, positive controls or DMSO only was transferred to the assay plate by a Pintool station (Kalypsys, San Diego, CA). The assay plates were incubated at 37 C and 5% CO2 for 5 hr. One uL of LiveBLAzer B/G FRET substrate (Life Technologies) was added using a FRD (Flying Reagent Dispenser, Aurora Discovery, San Diego, CA) and the plates were incubated at room temperature for 2 hr. Fluorescence intensity (405 nm excitation, 460 nm and 530 nm emissions) was measured using an Envision plate reader (PerkinElmer, Shelton, CT). For cytotoxicity, 4 ul/well of CellTiter-Glo reagent was added into the assay plates using an FRD. After 30 min incubation at room temperature, the luminescence intensity was measured using a ViewLux plate reader (PerkinElmer).
With `COC(=O)N(OC)c1ccccc1COc1ccn(-c2ccc(Cl)cc2)n1` the “activity change, negative = cytotoxicity” value was 1.49%. In the case of `CCC(C)Nc1c([N+](=O)[O-])cc(C(C)(C)C)cc1[N+](=O)[O-]` (stereo not given), the “activity change, negative = cytotoxicity” value is reported as -23%. For `CC1=C2C[C@H]3[C@@H](CC=C4C[C@@H](O)CC[C@@]43C)[C@@H]2CC[C@]12O[C@@H]1C[C@H](C)CN[C@H]1[C@H]2C`, the “activity change, negative = cytotoxicity” value was 16.7%. For `CN1[C@@H]2CC[C@H]1CC(O)C2` (stereo not given in full), the “activity change, negative = cytotoxicity” value was 2.51% [at 78.8 µM]. In the case of `COC(=O)c1ccccc1S(=O)(=O)NC(=O)Nc1nc(C)nc(OC)n1`, the “activity change, negative = cytotoxicity” value is reported as 8.52%. For `CSSC`, the “activity change, negative = cytotoxicity” value was 0.874% [at 78.8 µM]. In the case of `Cc1ccn2nc(S(=O)(=O)Nc3c(F)cccc3F)nc2n1`, the “activity change, negative = cytotoxicity” value is reported as 2.98%. With `CC(=O)[O-].CC(=O)[O-].O.O.[Zn+2]` the “activity change, negative = cytotoxicity” value was 9.06%. For `CC(=O)[O-].CC(=O)[O-].CC(=O)[O-].[Cr+3]`, the “activity change, negative = cytotoxicity” value was -36.5%. In the case of `C[C@H]1[C@H](c2ccc(Cl)cc2)SC(=O)N1C(=O)NC1CCCCC1`, the “activity change, negative = cytotoxicity” value is reported as -2.99%. In the case of `Cc1c([N+](=O)[O-])cc2c(c1[N+](=O)[O-])C(C)(C)CC2(C)C`, the “activity change, negative = cytotoxicity” value is reported as -28.1%. For `Cc1cccc(Cc2cnc[nH]2)c1C`, the “activity change, negative = cytotoxicity” value was -5.06%. For `Nc1nc(N)c(N)c(N)n1`, the “activity change, negative = cytotoxicity” value was -5.86% [at 78.8 µM]. In the case of `CC1CN1` (stereo not given), the “activity change, negative = cytotoxicity” value is reported as 8.81%. In the case of `CNC(=O)Oc1cc(C)cc(C(C)C)c1`, the “activity change, negative = cytotoxicity” value is reported as 6.53%. In the case of `Nc1ccc(Cl)cc1C(=O)c1ccccc1F`, the “activity change, negative = cytotoxicity” value is reported as -8.94%. In the case of `CCC1(CC)C(=O)N=C(O)NC1=O`, the “activity change, negative = cytotoxicity” value is reported as 12.3%. With `O=c1c2ccccc2c(=O)c2c1cc(Cl)c1[nH]c3c([nH]c12)c(Cl)cc1c(=O)c2ccccc2c(=O)c13` the “activity change, negative = cytotoxicity” value was -0.657%. With `CC(=O)C(Cl)C(=O)N(C)C` (stereo not given) the “activity change, negative = cytotoxicity” value was -9.92%. In the case of `c1ccc(Nc2ccc(Nc3ccccc3)cc2)cc1`, the “activity change, negative = cytotoxicity” value is reported as -29.5%. For `Cc1ccc(C)c2ccccc12`, the “activity change, negative = cytotoxicity” value was -13.3%. For `CC(C)Br`, the “activity change, negative = cytotoxicity” value was -2.31%. For `CCC[CH2][Sn]([CH2]CCC)([CH2]CCC)[CH2]CCC`, the Potency was 21.9 µM (active). In the case of `CCN(CC)Cc1nccn1-c1ccc([N+](=O)[O-])cc1C(=O)c1ccccc1Cl`, the “activity change, negative = cytotoxicity” value is reported as -2.7%. In the case of `CC1(C)[C@H](/C=C2\CCSC2=O)[C@@H]1C(=O)OCc1coc(Cc2ccccc2)c1`, the “activity change, negative = cytotoxicity” value is reported as -5.35%. With `O=[N+]([O-])c1cccc2cccc([N+](=O)[O-])c12` the “activity change, negative = cytotoxicity” value was -3.31% [at 78.8 µM]. For `CCCCc1ccccc1`, the “activity change, negative = cytotoxicity” value was 17.2%. In the case of `CCCCCCC[CH2][Sn]([Cl])([Cl])[CH2]CCCCCCC`, the “activity change, negative = cytotoxicity” value is reported as 0.315%. For `CO/N=C(\C(=O)OC)c1ccccc1CO/N=C(\C)c1cccc(C(F)(F)F)c1`, the “activity change, negative = cytotoxicity” value was -8.4%. For `Cc1cc2c3c(c1)C(c1ccccc1)=N[C@@H](NC(=O)c1ccncc1)C(=O)N3CC2`, the “activity change, negative = cytotoxicity” value was -11.4%. In the case of `N#Cc1sc2c(=O)c3ccccc3c(=O)c=2sc1C#N`, the Potency is reported as 6.92 µM (active). With `O=C(Nc1ccc(F)cc1F)c1cccnc1Oc1cccc(C(F)(F)F)c1` the “activity change, negative = cytotoxicity” value was 1.17% [at 78.8 µM]. With `O=C(N[C@H]1N=C(c2ccccc2F)c2cccc3c2N(CC3)C1=O)c1cc2ccccc2[nH]1` the “activity change, negative = cytotoxicity” value was -2.98%. With `C=CC(=O)[O][Sn]([CH2]CCC)([CH2]CCC)[CH2]CCC` the Potency was 0.977 µM (active). With `CC(Cc1ccc(OCC(=O)O)cc1)NCC(O)c1csc(C(F)(F)F)n1` (stereo not given) the “activity change, negative = cytotoxicity” value was 1.15%. In the case of `C[N+]1(C)[C@@H]2CC[C@H]1CC(OC(=O)C(CO)c1ccccc1)C2` (stereo not given in full), the “activity change, negative = cytotoxicity” value is reported as -2.56%. In the case of `C=C(C)C(=O)[O][Sn]([CH2]CCC)([CH2]CCC)[CH2]CCC`, the Potency is reported as 0.692 µM (active). With `O=S(=O)(NS(=O)(=O)C(F)(F)F)C(F)(F)F` the “activity change, negative = cytotoxicity” value was 11%. For `O=[N+]([O-])C(Br)Br`, the Potency was 55 µM (active). In the case of `Clc1ccc(C(c2ccc(Cl)cc2)C(Cl)Cl)cc1`, the Potency is reported as 22.2 µM (active) and 54.9 µM (active).

From PubChem BioAssay (Tox21)
% is scaled to controls: 0 for no effect and ±100 for the full control effect; potency is read from the fitted curve at half-maximal effect.
